Experimental data as given in PubChem BioAssay (Tox21).
Results filed as inconclusive are left out. The source made the active and inactive calls. The call rests on the fitted dose curve.

How the values were obtained:
[1] = target: Acetylcholinesterase (Homo sapiens) (UniProt P22303); assay: Acetylcholinesterase (AChE) small molecule antagonists: colormetric cell-based qHTS assay (AID 1347395); further: nearly all actives have a fitted effect of over 30% in size
Method in brief: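 Cells (SH-SY5Y, 2,000 per well) are seeded and left overnight at 37 C. Compound is added for 30 min, then DTNB and acetylthiocholine for a further 90 min at 37 C before absorbance-based thiocholine detection.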

[2] = target: Acetylcholinesterase (Homo sapiens) (UniProt P22303); assay: Acetylcholinesterase (AChE) small molecule antagonists: enzyme-based qHTS assay (AID 1347397); settings: Potency: AChE enzyme activity inhibition; outcome: AChE enzyme activity inhibition; further: nearly all actives have a fitted effect of over 55% in size
Method in brief: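 Recombinant human AChE, dispensed at 50 mU/mL, was preincubated with Tox21 10K compounds or DMSO vehicle for 30 min at room temperature. DTNB plus acetylthiocholine was then added, and thiocholine was measured colorimetrically after a further 10 min.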

[3] = target: Acetylcholinesterase (Homo sapiens) (UniProt P22303); assay: Acetylcholinesterase (AChE) small molecule antagonists: fluorescence cell-based qHTS assay (AID 1347398); settings: Potency: AChE activity; outcome: AChE activity; further: nearly all actives have a fitted effect of over 50% in size
Method in brief: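 Human SH-SY5Y cells were plated overnight at 37 C, exposed to compound for 30 min at 37 C, 5% CO2, then given acetylthiocholine plus Thiolite Green for 40 min at room temperature; thiocholine fluorescence (Ex/Em 490/520 nm) reports endogenous AChE activity.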

[4] = target: Acetylcholinesterase (Homo sapiens) (UniProt P22303); assay: Acetylcholinesterase (AChE) small molecule antagonists: enzyme-based qHTS assay with human liver microsomes (AID 1347399); settings: Potency: qHTS inhibition; outcome: qHTS inhibition; further: nearly all actives have a fitted effect of over 60% in size
Method in brief: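 Recombinant human AChE (50 mU/mL in the enzyme mix) and human liver microsomes (0.25 mg/mL final) were preincubated with compound and NADPH (0.25 mg/mL final) for 30 min at 37 C. Acetylthiocholine/DTNB was then added; thiocholine was read colorimetrically after 10 min at room temperature.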
On the % scale 0 is the no-effect control and ±100 the full control effect.

Acetylcholinesterase (Homo sapiens), sequence (P22303 whole entry, looked up): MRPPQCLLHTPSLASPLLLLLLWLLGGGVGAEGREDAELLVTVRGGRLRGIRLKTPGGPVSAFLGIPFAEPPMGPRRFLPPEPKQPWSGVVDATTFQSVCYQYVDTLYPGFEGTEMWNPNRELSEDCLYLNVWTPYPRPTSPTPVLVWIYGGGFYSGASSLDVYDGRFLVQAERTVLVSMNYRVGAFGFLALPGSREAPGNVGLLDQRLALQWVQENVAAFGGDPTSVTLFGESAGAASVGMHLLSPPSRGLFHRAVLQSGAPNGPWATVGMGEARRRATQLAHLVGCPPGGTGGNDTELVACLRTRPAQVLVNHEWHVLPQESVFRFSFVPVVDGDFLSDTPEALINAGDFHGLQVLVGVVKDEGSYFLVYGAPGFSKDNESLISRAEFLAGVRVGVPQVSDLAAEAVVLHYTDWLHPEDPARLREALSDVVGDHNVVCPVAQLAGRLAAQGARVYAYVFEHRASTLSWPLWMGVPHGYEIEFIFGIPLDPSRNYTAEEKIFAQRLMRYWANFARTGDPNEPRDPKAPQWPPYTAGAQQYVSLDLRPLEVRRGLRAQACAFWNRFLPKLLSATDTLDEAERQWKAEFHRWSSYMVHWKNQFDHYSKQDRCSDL

C=CCOCC(O)CS(=O)(=O)O (stereo not drawn)
inactive: Potency [1] | Potency [2] | Potency [3] | Potency [4]

CCOC(=O)CC(=O)c1cc(F)c(Cl)nc1Cl
inactive: Potency [1] | Potency [2] | Potency [3] | Potency [4]

CC(=O)S[C@@H]1CC2=CC(=O)CC[C@]2(C)[C@H]2CC[C@@]3(C)[C@@H](CC[C@@]34CCC(=O)O4)[C@H]12
inactive: Potency [1] | Potency [2] | Potency [3] | Potency [4]

Cc1ccc(O)c([N+](=O)[O-])c1
inactive: Potency [1] | Potency [2] | Potency [3] | Potency [4]

CC1(C)O[C@@H]2C[C@H]3[C@@H]4CCC5=CC(=O)CC[C@]5(C)[C@@]4(F)[C@@H](O)C[C@]3(C)[C@]2(C(=O)CCl)O1
inactive: Potency [1] | Potency [2] | Potency [3] | Potency [4]

COc1cc(-c2ccc(N=C=O)c(OC)c2)ccc1N=C=O
inactive: Potency [1] | Potency [2] | Potency [3] | Potency [4]

CC(=O)C1CCCCC1=O (stereo not drawn)
inactive: Potency [1] | Potency [2] | Potency [3] | Potency [4]

CCOC(C)(C)C
inactive: Potency [1] | Potency [2] | Potency [3] | Potency [4]

CC[C@@]1(c2ccccc2)NC(=O)N(C)C1=O
inactive: Potency [1] | Potency [2] | Potency [3] | Potency [4]

CCCCN1C=CN(C)C1
inactive: activity, negative = inhibition [1] 0.291% [at 23.6 µM] | activity change, negative = inhibition [2] 1.48% [at 23.6 µM] | activity change, negative = inhibition [3] -2.29% [at 23.8 µM] | activity change, negative = inhibition [4] 0.0718% [at 23.6 µM]

CC1=C(CC(=O)O)c2cc(F)ccc2/C1=C\c1ccc(S(C)(=O)=O)cc1
inactive: Potency [1] | Potency [2] | Potency [3] | Potency [4]

CC(=O)Nc1ccc(OCCOCCOc2ccc(NC(C)=O)cc2)cc1
inactive: Potency [1] | Potency [2] | Potency [3] | Potency [4]
